Shown are actives, neighbours in structure and some others; about 7.5% of the full set was active somewhere.
ELG1 genotox: induces genotoxicity in HEK293T cells with luciferase-tagged ELG1; Potency, µM (top dose mostly 46 µM), without a hit: top-dose activity change, positive = activation, most hits filed as activators; 330,000 tested, 1.3% active; AID 504466; HEK293T ELG1-luciferase reporter, luminescence, 16 h; note: % of control where 0% means no effect; nearly all actives have a fitted effect of over 60% in size
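16 hr compound incubation (37 °C, 5% CO2) of HEK293T cells carrying luciferase-tagged ELG1; luciferase then measured by ONE-Glo luminescence after 30 min at RT.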
SMN2 splice up: SMN2 splice variant enhancement; Potency, µM (doses to about 46.1 µM), for inactives: top-dose activity change, positive = activation, most hits filed as activators; HEK293 SMN2-luciferase splicing reporter, luminescence, 30-36 h; 210,000 tested, 2.8% active; AID 1458; note: % of control where 0% means no effect; nearly all actives have a fitted effect of over 55% in size
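HEK293 cells carry an SMN2 […]–luciferase reporter in which exon 7 inclusion puts luciferase in frame. Cells were plated 10-12 h before compound addition, then incubated 30-36 h at 37C. ONE-Glo luminescence was read; sodium butyrate at 4.5 mM final served as control.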
FLuc modulator: inhibits or activates purified firefly luciferase, miR-21 counter-screen | purified FLuc, Km substrates, luminescence inhibition | P08659 | Potency, µM (titrated, usually from 57.5 µM), inactives show at the highest dose activity change, negative = inhibition, most hits filed as inhibitors | 360,000 tested, 6.9% active;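 note: plate controls were vehicle for no effect and reference inhibitor for full effect; nearly all actives have a fitted effect of over 55% in size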
Target sequence (P08659 whole entry, looked up): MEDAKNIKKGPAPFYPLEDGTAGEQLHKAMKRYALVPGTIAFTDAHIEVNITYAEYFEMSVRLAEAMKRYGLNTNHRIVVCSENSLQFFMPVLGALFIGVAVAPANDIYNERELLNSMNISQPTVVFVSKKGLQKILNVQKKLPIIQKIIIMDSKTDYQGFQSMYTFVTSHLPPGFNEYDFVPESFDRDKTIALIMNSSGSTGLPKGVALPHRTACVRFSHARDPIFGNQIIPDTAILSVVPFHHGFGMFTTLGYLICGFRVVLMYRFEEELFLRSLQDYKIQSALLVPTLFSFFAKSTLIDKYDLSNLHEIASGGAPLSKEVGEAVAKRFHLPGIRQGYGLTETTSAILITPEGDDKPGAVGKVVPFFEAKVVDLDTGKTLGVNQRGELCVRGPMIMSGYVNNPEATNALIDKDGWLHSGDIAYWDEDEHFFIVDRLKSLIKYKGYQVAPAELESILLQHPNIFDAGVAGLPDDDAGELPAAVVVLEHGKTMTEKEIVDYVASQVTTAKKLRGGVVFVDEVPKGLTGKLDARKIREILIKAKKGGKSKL
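Purified P. pyralis luciferase, 10 nM final, with Km-level 10 uM D-luciferin and 10 uM ATP in 50 mM Tris acetate pH 7.5, 10 mM Mg acetate, 0.01% Tween-20, 0.05% BSA; 6-point qHTS titration about 60 µM downward; luminescence read.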
Rab9 prom act: activates the Rab9 promoter; Huh7 Rab9 promoter-luciferase reporter, luminescence, 24 h; 320,000 tested, 2.8% active; AID 485297; Potency, µM (titrated, usually from 9.22 µM), for the others: at the top dose activation, negative = inhibition, most hits filed as activators; note: % of control where 0% means no effect; nearly all actives have a fitted effect of over 60% in size
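Cell-based reporter: Huh7 stable for Rab9 promoter-driven luciferase, plated in reduced-serum medium with 10% FBS at 1500 cells/well, compound-treated 24 h at 37 °C, luminescence read after 10 min reagent.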
NPC1 prom act: activates the NPC1 promoter; Huh7 NPC1 promoter luciferase reporter, 24 h; 320,000 tested, 2.4% active; Potency, µM (doses to about 9.22 µM), without a hit: at the highest dose activation, usual class: activators; note: % of control where 0% means no effect; nearly all actives have a fitted effect of over 60% in size
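In 1536-well qHTS, Huh7 cells harboring an NPC1 promoter–luciferase construct received compound for 24 h; activation was quantified by luminescence following luciferase reagent addition.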
Starred values were filed as active, the others as inactive; [ ] = another dose, or the depositor's remark. Calls come from the whole dose curve; as a rule, active = well fitted curve in the direction sought with a large enough effect; inconclusive = small, poorly fitted or top-dose-only effect, or another doubt; inactive = no such curve, though single readings can be large; an effect the other way counts as inactive or inconclusive. Potency is the fitted concentration of half-maximal effect.

Screening CCOC(=O)N1CCc2c(sc(NC(=O)C3=COCCO3)c2C(N)=O)C1 returned ELG1 genotox 1%, FLuc modulator 11µM*, Rab9 prom act 9% and NPC1 prom act -3%.
O=C(NCc1ccccc1)c1cc(=O)c2ccccc2o1 was read as ELG1 genotox -5%, SMN2 splice up -6%, FLuc modulator 0%, Rab9 prom act -1% and NPC1 prom act -1%.
For CC(=O)Nc1cccc(NC(=O)c2cc3ccccc3o2)c1 the results were ELG1 genotox 5.8µM*, SMN2 splice up 11µM*, FLuc modulator 3.4µM*, Rab9 prom act inconclusive and NPC1 prom act 3.5µM*.
Screening COC(=O)c1sccc1NC(=O)Nc1ccc(C(C)=O)cc1 returned ELG1 genotox 18µM*, FLuc modulator 2.1µM*, Rab9 prom act 10% and NPC1 prom act 0%.
For CN(c1ccccc1)S(=O)(=O)c1ccc(NC(=O)c2ccc(-c3ccccc3)cc2)cc1 the results were ELG1 genotox -4%, FLuc modulator -5%, Rab9 prom act -8% and NPC1 prom act -6%.
Screening CC(C)C[C@@H](CSc1ccccc1)N1CCN(CC(C)C)CCC1=O returned ELG1 genotox inconclusive, FLuc modulator 15µM*, Rab9 prom act inconclusive and NPC1 prom act inconclusive.
`COc1cc2c(cc1OC)-c1cc(NC3CC3)nc(=O)n1CC2` gave ELG1 genotox inconclusive, SMN2 splice up 14µM*, FLuc modulator 3%, Rab9 prom act 3% and NPC1 prom act -2%.
For CCOc1cc(/C=N/NC(=O)C2CCCC2)ccc1OC(C)C the results were ELG1 genotox 9%, FLuc modulator 2%, Rab9 prom act -3% and NPC1 prom act 3%.
Screening Cc1ccc(Nc2nnc(SCC(=O)N(C)C3CCS(=O)(=O)C3)s2)cc1 (stereo not given) returned ELG1 genotox 12%, SMN2 splice up inconclusive, FLuc modulator 8.5µM*, Rab9 prom act 25% and NPC1 prom act 23%.
For CCOC(=O)Cc1csc(NC(=O)Nc2cccc(OC)c2)n1 the results were ELG1 genotox -2%, FLuc modulator 15µM*, Rab9 prom act -1% and NPC1 prom act 13%.
CCn1cc(CN2CCCC(C(=O)Nc3ccc(-c4cscn4)cc3)C2)cn1 (stereo not given) was read as ELG1 genotox 1%, FLuc modulator 0%, Rab9 prom act 5% and NPC1 prom act 1%.
COc1ccc(O)cc1 was read as ELG1 genotox 10% and SMN2 splice up -11%.
CC(=O)c1ccc(S(=O)(=O)NCC(=O)Nc2nc3ccccc3[nH]2)cc1 was read as ELG1 genotox -1%, FLuc modulator 3%, Rab9 prom act -6% and NPC1 prom act -2%.
CCN(CC)c1ccc(/C=N/Nc2cccc(C)c2)c(O)c1 was read as ELG1 genotox 14%, SMN2 splice up inconclusive, FLuc modulator inconclusive, Rab9 prom act 1% and NPC1 prom act 16%.
For COc1ccccc1-c1ccc(SCC(=O)N2CCOCC2)nn1 the results were ELG1 genotox 4%, SMN2 splice up 1%, FLuc modulator 2%, Rab9 prom act 3% and NPC1 prom act -6%.
`C(=C\c1ccccc1)/C=N/N1CCN(c2ccccn2)CC1` gave ELG1 genotox 4.1µM*, SMN2 splice up inconclusive, FLuc modulator 12µM*, Rab9 prom act inconclusive and NPC1 prom act inconclusive.
`O=C(Nc1cccnc1)c1ccc2ccccc2c1O` gave ELG1 genotox inconclusive, FLuc modulator 2.1µM*, Rab9 prom act 2µM* and NPC1 prom act 2.5µM*.
Cc1ccccc1C(=O)OCC(=O)NCC1COc2ccccc2O1 (stereo not given) was read as ELG1 genotox 5%, FLuc modulator 1%, Rab9 prom act -5% and NPC1 prom act -7%.
`CCOc1ccc(NC(=O)Nc2cccn(Cc3ccccc3)c2=O)cc1` gave ELG1 genotox -1%, SMN2 splice up -20%, FLuc modulator 9.5µM*, Rab9 prom act 0% and NPC1 prom act 3%.
Screening CCOc1ccc(N=Nc2c(=O)[nH]n3c(C)cc(C)nc23)cc1 returned ELG1 genotox 3%, SMN2 splice up -6%, FLuc modulator -19%, Rab9 prom act 5% and NPC1 prom act 4%.
CCOC(=O)CCCSc1nc(-c2ccc3c(c2)OCO3)cc(C(F)(F)F)c1C#N was read as ELG1 genotox -1%, SMN2 splice up 2%, FLuc modulator 2%, Rab9 prom act -3% and NPC1 prom act 0%.
`Cc1ccc(NC(=O)N/C=C/c2ccco2)cc1` gave ELG1 genotox inconclusive, SMN2 splice up 14µM*, FLuc modulator inconclusive, Rab9 prom act 2.8µM* and NPC1 prom act 2.8µM*.
`O=C(N/N=C/c1cccc(Oc2ccccc2)c1)c1ccc(O)cc1O` gave ELG1 genotox 1%, FLuc modulator 17µM*, Rab9 prom act 13% and NPC1 prom act 1%.
For CN=CC1=C(O)c2ccccc2C1=O the results were ELG1 genotox 11%, SMN2 splice up 17%, FLuc modulator 3%, Rab9 prom act 0% and NPC1 prom act 4%.
CCOc1ccc(NC(=O)COC(=O)CC2CCCCC2)cc1 was read as ELG1 genotox -2%, FLuc modulator -11%, Rab9 prom act -1% and NPC1 prom act 0%.
Screening Cc1ccc2c(=O)cc(C(=O)Nc3ccc(S(=O)(=O)Nc4nc(C)cc(C)n4)cc3)oc2c1 returned SMN2 splice up 19% and FLuc modulator -7%.
Screening Cc1nc(-c2ccccc2)sc1C(=O)O returned ELG1 genotox 9%, SMN2 splice up inconclusive, FLuc modulator inconclusive, Rab9 prom act 23% and NPC1 prom act 19%.
For O=C(CC(Nc1ccc(Cl)cc1)C(=O)O)c1ccccc1 (stereo not given) the results were ELG1 genotox 16µM*, SMN2 splice up 18µM*, FLuc modulator 1.7µM*, Rab9 prom act 2.2µM* and NPC1 prom act 2.8µM*.
For Cc1nnc(SCc2cnc(-c3ccc(C(C)C)cc3)s2)n1C the results were ELG1 genotox inconclusive, SMN2 splice up inconclusive, FLuc modulator 0.3µM*, Rab9 prom act 2µM* and NPC1 prom act 1.6µM*.
For COc1cccc(CNC(=O)Cn2nc(C)c3sc4ccccc4c3c2=O)c1OC the results were FLuc modulator -2%.
For COc1ccc(/C=N/n2c(SC)nnc2-c2ccccc2)c(OC)c1OC the results were ELG1 genotox 3%, SMN2 splice up 14µM*, FLuc modulator -5%, Rab9 prom act -14% and NPC1 prom act -33%.
Screening CC(=O)Nc1ccc(OCc2cnc(Cl)s2)cc1 returned ELG1 genotox 10%, SMN2 splice up 12%, FLuc modulator -14%, Rab9 prom act 24% and NPC1 prom act 13%.
Screening Cc1cccc(CNc2ncnc3ccc(-c4ccccc4CN(C)C)cc23)c1 returned SMN2 splice up -25%.
`Cc1ccc(NC(=O)CC2Nc3ccccc3NC2=O)cc1C` (stereo not given) gave SMN2 splice up -6% and FLuc modulator -12%.

Source: PubChem BioAssay
